Experimental findings from PubChem BioAssay (Tox21) are described below.

SMILES strings stand for the structures. Inconclusive results are not listed. Unmarked numbers belong to inactive results. Calls of active or inactive are those of the source. The call rests on the fitted dose curve; in most records, active means well fitted curve in the direction sought with a large enough effect in the repeat runs; inconclusive means weak or mixed curves; inactive means no such curve, though single readings can be large; an effect the other way counts as inactive or inconclusive.

Experiment [1] in a line: qHTS RealTime-Glo MT Cell Viability Assay in HEK293 cells - 16 hour (AID 1224872). Further: top concentration of the series differs between compounds; nearly all actives have a fitted effect of over 50% in size. A digest of the protocol:
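HEK293 cells seeded with NanoLuc/prosubstrate reagent, rested 5 h at 37 C, then dosed and kept at 37 C up to 40 h. Nonlytic real-time luminescence from viable cells read at 0, 8, 16, 24, 32 and 40 h.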
A general note: qHTS replaces the single test concentration by a dilution series.

A short description of experiment [2]: qHTS RealTime-Glo MT Cell Viability Assay in HepG2 cells - 8 hour (AID 1224873). Further: nearly all actives have a fitted effect of over 55% in size. The essentials: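 HepG2 cells mixed with RealTime-Glo MT reagents (NanoLuc plus cell-permeant prosubstrate) were seeded at 600 cells/well, incubated 5 h at 37 C/5% CO2, then pinned with compounds in DMSO; nonlytic luminescence tracked viability during 40 h treatment.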
Experiment [3] is described as follows: qHTS RealTime-Glo MT Cell Viability Assay in HEK293 cells - 40 hour (AID 1224874). Further: nearly all actives have a fitted effect of over 50% in size. Further: potency means the concentration at half of the fitted maximal effect. The settings on record: RealTime-Glo luminescence; max response: active compounds read low. The essentials:
(§1)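 Tox21 screen in HEK293 using RealTime-Glo MT chemistry, with cells and reagent co-dispensed. Luminescence proportional to viable cell number was captured at intervals during 40 h compound exposure at 37 C.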

The nature of experiment [4]: A CellTox Green Cytotoxicity Assay to monitor cytotoxicity in HEK293 cells - 24 hour (AID 1224875). Further: series mostly up to about 77 µM; nearly all actives have a fitted effect of over 45% in size. A digest of the protocol: (§2)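 Seeding of HEK293 cells together with cytotoxicity dye preceded a 5 h incubation at 37 C/5% CO2. Test compounds in DMSO were then added and fluorescence monitored across 40 h.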
Experiment [5] in a line: A CellTox Green Cytotoxicity Assay to monitor cytotoxicity in HepG2 cells - 16 hour (AID 1224876). Further: nearly all actives have a fitted effect of over 45% in size. The essentials:
(§3)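 Nonlytic assay: viable cells exclude the dye, so fluorescence scales with cell death. HepG2 at 600 cells/well, compounds added after 5 h, signal read across 40 h.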

Experiment [6] can be described thus: qHTS RealTime-Glo MT Cell Viability Assay in HepG2 cells - 32 hour (AID 1224877). Further: nearly all actives have a fitted effect of over 55% in size. The essentials: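 HepG2 cells (600/well) were dispensed with RealTime-Glo reagents, incubated 5 h at 37 °C, then treated with compounds in DMSO for up to 40 h. Nonlytic NanoLuc luminescence reflecting viable cells was read at each stated time point.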
The nature of experiment [7]: A CellTox Green Cytotoxicity Assay to monitor cytotoxicity in HepG2 cells - 24 hour (AID 1224878). Further: nearly all actives have a fitted effect of over 45% in size. A digest of the protocol:
as §3

Experiment [8] can be described thus: A CellTox Green Cytotoxicity Assay to monitor cytotoxicity in HepG2 cells - 40 hour (AID 1224879). Further: nearly all actives have a fitted effect of over 40% in size. A digest of the protocol:
as §3

The nature of experiment [9]: qHTS RealTime-Glo MT Cell Viability Assay in HEK293 cells - 0 hour (AID 1224880). Further: top concentration of the series differs between compounds; nearly all actives have a fitted effect of over 45% in size. The essentials:
as §1

Experiment [10] can be described thus: A CellTox Green Cytotoxicity Assay to monitor cytotoxicity in HEK293 cells - 32 hour (AID 1224881). Further: nearly all actives have a fitted effect of over 40% in size. The essentials: as §2
On the % scale 0 is the no-effect control and ±100 the full control effect.

Take `C[C@@H]1CN(c2c(F)c(N)c3c(=O)c(C(=O)O)cn(C4CC4)c3c2F)C[C@H](C)N1`: the results for the activity change, negative = cytotoxicity in [1] and in [9] were -1.59% [at 15.8 µM] and -2.5% [at 15.8 µM], respectively. Besides, the viability change, negative = cytotoxic in [2] was 0.974% [at 15.8 µM]. In experiment [3], the max response is -0.345%. In [4], the activity change is 0.48% [at 15.8 µM, active compounds read high]. Moreover, the cytotoxicity increase was -2.88% [at 15.8 µM] in [5], -1.78% [at 15.8 µM] in experiment [8] and 5.84% [at 15.8 µM] in experiment [10]. In experiment [6], the activity change, negative = cytotoxic was 1.06% [at 15.8 µM]. Also, in experiment [7], the cytotoxicity is -3.54% [at 15.8 µM].
For `CCCCNCCCC`, the Potency result in experiment [1], in [4], in [5], in [6], in experiment [7] and in [8] was “inactive” throughout. Also, the Potency result in experiment [10] was “inactive”. Further, the molecule was called inactive in [2] and in experiment [9]. Also, the max response in experiment [3] is 1.62%.
For `CC(C)Nc1nc(N)nc(Cl)n1`, the Potency entry in [1], in experiment [4], in [5], in experiment [6], in experiment [7] and in experiment [8] was “inactive” throughout. Moreover, the Potency result in experiment [10] was “inactive”. Also, the molecule was called inactive in [2] and in experiment [9]. In experiment [3], the max response was 10.6%.
Turning to `CN(CC1(C)CCCO1)S(=O)(=O)c1ccc(Cl)c(S(N)(=O)=O)c1` (stereo not given), the Potency result in experiment [1], in experiment [4], in experiment [5], in experiment [6], in [7] and in experiment [8] was “inactive” throughout. Also, in experiment [10], the Potency entry was “inactive”. Further, the outcome in experiment [2] and in [9] was inactive. Besides, the max response in [3] was 2.08%.
On to `CCCCN1C[C@H](O)[C@@H](O)[C@H](O)[C@H]1CO`, for which the Potency result in [1], in [4], in experiment [5], in experiment [6], in [7] and in experiment [8] was “inactive” each time. The Potency result in [10] is “inactive”. Moreover, the molecule was classed as inactive in [2] and in experiment [9]. Besides, in experiment [3], the max response was 5.15%.
In the case of `Cc1nc(N)nc(N)c1-c1ccc(Cl)c(Cl)c1`, the Potency result in experiment [1], in [4], in experiment [5], in experiment [6], in experiment [7] and in experiment [8] was “inactive” in each case. Further, in [10], the Potency entry is “inactive”. The molecule was classed as inactive in experiment [2] and in [9]. Moreover, the Potency in experiment [3] is 1070 nM (active).
Regarding `FC(F)(F)C(F)(F)C(F)(F)C(F)(F)C(F)(F)C(F)(F)C(F)(F)C(F)(F)Br`, the Potency result in experiment [1], in [4], in experiment [5], in experiment [6], in experiment [7] and in [8] was “inactive” throughout. In experiment [10], the Potency result is “inactive”. Besides, the call in experiment [2] and in [9] was inactive. Moreover, in experiment [3], the max response was -0.235%.
In the case of `NC(Cc1ccc(F)cc1)C(=O)O` (stereo not given), the activity change, negative = cytotoxicity is 1.36% [at 6.97 µM] in [1] and -1.64% [at 6.97 µM] in experiment [9]. In experiment [2], the viability change, negative = cytotoxic was 1.3% [at 6.97 µM]. The max response in experiment [3] is 2.65%. Besides, in experiment [4], the activity change was 11.7% [at 6.97 µM, active compounds read high]. The cytotoxicity increase in experiment [5] is 8.03% [at 6.97 µM]; in [8], 7.77% [at 6.97 µM]; in [10], 12.7% [at 6.97 µM]. Further, in [6], the activity change, negative = cytotoxic is -6.06% [at 6.97 µM]. For the same molecule, in [7], the cytotoxicity was 7.85% [at 6.97 µM].
Regarding `C1CCOC1`, the Potency result in [1], in experiment [4], in [5], in experiment [6], in experiment [7] and in [8] was “inactive” each time. The Potency entry in experiment [10] is “inactive”. Besides, the call in [2] and in experiment [9] was inactive. Moreover, in [3], the max response was 0.369%.
For the molecule `CCCCC(CC)COC(=O)COc1cc(Cl)c(Cl)cc1Cl` (stereo not given), the Potency result in experiment [1], in experiment [4], in [5], in experiment [6], in experiment [7] and in [8] was “inactive” throughout. The Potency entry in experiment [10] was “inactive”. The molecule was called inactive in experiment [2] and in experiment [9]. Further, the max response in experiment [3] is -3.13%.
Take `O=C1CCCc2ccccc21`: the Potency entry in experiment [1], in [4], in experiment [5], in experiment [6], in experiment [7] and in experiment [8] was “inactive” in each case. The Potency result in [10] was “inactive”. The molecule was classed as inactive in [2] and in [9]. Besides, in experiment [3], the max response is 23.3%.
Take `NC(=O)Cc1cccc(C(=O)c2ccccc2)c1N`: the Potency entry in experiment [1], in experiment [4], in [5], in experiment [6], in experiment [7] and in [8] was “inactive” in each case. Further, in experiment [10], the Potency result was “inactive”. Also, the molecule was classed as inactive in experiment [2] and in [9]. In experiment [3], the max response was -24.1%.
Regarding `OCCN(CCO)c1ccccc1`, the Potency entry in experiment [1], in [4], in experiment [5], in experiment [6], in experiment [7] and in [8] was “inactive” each time. In addition, in experiment [10], the Potency result was “inactive”. For the same molecule, the outcome in [2] and in experiment [9] was inactive. Also, the max response in [3] was 1.89%.
`NNS(=O)(=O)c1ccc(Oc2ccc(S(=O)(=O)NN)cc2)cc1`: the Potency result in [1], in experiment [4], in experiment [5], in experiment [6], in experiment [7] and in [8] was “inactive” in each case. The Potency result in experiment [10] is “inactive”. Moreover, the molecule was classed as inactive in experiment [2] and in [9]. In addition, in [3], the max response was 0.181%.
On to `C=C(C)C(=O)OCCOP(=O)(O)O`, for which the Potency result in [1], in experiment [4], in experiment [5], in experiment [6], in [7] and in [8] was “inactive” throughout. Besides, the Potency result in experiment [10] is “inactive”. The molecule was called inactive in experiment [2] and in [9]. Further, in experiment [3], the max response is 13.8%.
Consider `NC1=NCC2c3ccccc3Cc3ccccc3N12` (stereo not given), for which the Potency result in [1], in experiment [4], in experiment [5], in experiment [6], in experiment [7] and in experiment [8] was “inactive” in each case. In addition, in experiment [10], the Potency result is “inactive”. Moreover, the call in experiment [2] and in experiment [9] was inactive. In experiment [3], the max response is -13.1%.
Regarding `CCOc1ccc2nc(N)sc2c1`, the Potency result in experiment [1], in experiment [4], in experiment [5], in experiment [6], in experiment [7] and in experiment [8] was “inactive” throughout. Also, in [10], the Potency result was “inactive”. Also, the result in experiment [2] and in [9] was inactive. Also, the max response in experiment [3] is -4.71%.
Consider `CC1(C)S[C@@H]2[C@H](NC(=O)C(C(=O)O)c3ccccc3)C(=O)N2[C@H]1C(=O)O` (stereo not given in full), for which the Potency entry in experiment [1], in [4], in experiment [5], in experiment [6], in experiment [7] and in [8] was “inactive” each time. For the same molecule, the Potency entry in experiment [10] is “inactive”. For the same molecule, the result in experiment [2] and in experiment [9] was inactive. Further, the max response in experiment [3] is -0.907%.
